Experimental findings from PubChem BioAssay (NCATS) are described below.

A number with no mark means an inactive call. Records with an inconclusive call do not appear. The source made the active and inactive calls. Calls come from the whole dose curve; as a rule, active = well fitted curve in the direction sought with a large enough effect; inconclusive = small, poorly fitted or top-dose-only effect, or another doubt; inactive = no such curve, though single readings can be large; an effect the other way counts as inactive or inconclusive.
Potency is the fitted concentration of half-maximal effect.

Chain of Arylsulfatase A (Homo sapiens) (P15289 whole entry, looked up): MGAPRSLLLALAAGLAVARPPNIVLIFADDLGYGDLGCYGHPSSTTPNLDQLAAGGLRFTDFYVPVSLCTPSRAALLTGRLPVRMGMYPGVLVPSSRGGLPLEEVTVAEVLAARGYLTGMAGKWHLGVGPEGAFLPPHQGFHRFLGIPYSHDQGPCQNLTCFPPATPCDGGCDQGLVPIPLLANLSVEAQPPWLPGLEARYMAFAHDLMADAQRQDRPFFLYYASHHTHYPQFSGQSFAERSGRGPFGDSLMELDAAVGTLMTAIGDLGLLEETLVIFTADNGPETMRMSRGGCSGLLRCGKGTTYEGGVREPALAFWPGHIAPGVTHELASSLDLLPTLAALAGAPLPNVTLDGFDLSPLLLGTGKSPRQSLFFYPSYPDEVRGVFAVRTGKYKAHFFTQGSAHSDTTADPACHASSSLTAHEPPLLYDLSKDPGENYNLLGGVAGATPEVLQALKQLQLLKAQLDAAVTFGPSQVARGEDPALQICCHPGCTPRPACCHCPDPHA

The first assay concerns the target Arylsulfatase A (Homo sapiens) (UniProt P15289). Put plainly: qHTS screen for enhancers of Arylsulfatase A (ASA1): LOPAC Validation Assay (AID 720538). For activity change, positive = activation: 0% is about no effect. The conditions noted are these: ASA enzyme activity, LOPAC qHTS enhancer assay; series mostly up to 57.5 µM; activity change, positive = activation: at the top concentration. The method in brief:
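First, ASA-I179S fibroblasts from an MLD patient adhered for 6 hrs. Next, compounds were added for 48h. Then pNCS substrate (0.5mM final) with lysis buffer reacted 14h at room temperature before NaOH stop and fluorescence measurement.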
A general note: qHTS replaces the single test concentration by a dilution series.
Regarding `CC(=O)N[C@H](C(=O)O)C(C)(C)SN=O`, the outcome was inactive.
As for `N=C(N)SCCc1ccc(CCSC(=N)N)cc1`, the “activity change, positive = activation” value is 17.9%.
As to `CCCCCCCCCCCCCCCCCCNC(=O)OCC(COP(=O)([O-])OCC[n+]1ccsc1)OC` (configuration not stated), the “outcome” value was “inactive; inhibitor; fitted 6.012 uM”.
For `CSc1ccccc1N1CCN(CCCCCC(=O)NC2CCCc3ccccc32)CC1` (configuration not stated), the “activity change, positive = activation” value is 16.9%.
With `Clc1ccc(N2CCN(Cc3cc4ccccn4n3)CC2)cc1`, the “activity change, positive = activation” value was -0.989%.
Regarding `NS(=O)(=O)C#Cc1ccccc1`, the “activity change, positive = activation” value was -32.5%.
For the molecule `NCCSSCCN`, the result was inactive.
As for `CN1CCc2cc(O)c(O)cc2C(c2ccccc2)C1` (configuration not stated), the Potency was 21.3 µM (active).
Consider `Nc1ncnc2c1c(I)cn2[C@@H]1C[C@H](N)[C@@H](O)[C@H]1O`, for which the “activity change, positive = activation” value was -31.9%.
`N#C/C(=C\c1ccc(O)c(O)c1)C(=O)NCCCc1ccccc1`: the “activity change, positive = activation” value was 0.941%.
Regarding `O=C1NC(=O)/C(=C/c2ccc(-c3ccc(F)cc3O)o2)S1`, the “activity change, positive = activation” value is -1470%.
In the case of `OC[C@H]1O[C@@H](n2cnc3c(Nc4ccccc4)ncnc32)[C@H](O)[C@@H]1O`, the “activity change, positive = activation” value is -24.7%.
As to `CO/N=C(\C(=O)N[C@@H]1C(=O)N2C(C(=O)O)=C(COC(C)=O)CS[C@H]12)c1csc(N)n1`, the “activity change, positive = activation” value was 2.96%.
With `Oc1cc(O)cc(/C=C/c2ccc(O)c(O)c2)c1`, the Potency was 23.9 µM (active).
Consider `C=CC(=O)c1ccc(CCCCCC)cc1`, for which the “activity change, positive = activation” value was -15.6%.
Still for that read-out and setting: the value for `CN1CCc2cc(NC(=O)Nc3cccnc3)ccc21` was -25%; that for `NC(=S)NCCC[C@H](N)C(=O)O` was -20.1%.
In the case of `COc1cccc(OC)c1OCCNCC1COc2ccccc2O1` (configuration not stated), the “activity change, positive = activation” value is -10.8%.
Take `O=C(O)CC1CCCc2ccccc2C1O` (configuration not stated): the “activity change, positive = activation” value is -19.7%.
As to `O=c1[nH]c2cc(Cl)c(Cl)cc2[nH]c1=O`, the outcome was inactive.
For `CCN(CC)c1ncnc2c1ncn2[C@@H]1O[C@H](COP(=O)(O)OP(=O)(O)C(Br)(Br)P(=O)(O)O)[C@@H](O)[C@H]1O`, the “activity change, positive = activation” value was 1.44%.
`Cn1ncc(S(=O)(=O)Cc2ccccc2)c(Br)c1=O`: the result was inactive.
In the case of `Fc1ccc(C(OCCCc2cnc[nH]2)c2ccc(F)cc2)cc1`, the “activity change, positive = activation” value was 3.47%.
As for `Cc1cc(NC(=O)Nc2ccc3c(ccn3C)c2)sn1`, the “activity change, positive = activation” value was -23.2%.
Turning to `CCCCCCCCCCCCCCCCCC(=O)OC(CC(=O)O)C[N+](C)(C)C` (configuration not stated), the “activity change, positive = activation” value is -14.4%.
`O=C1/C(=C/c2ccsc2)CC/C1=C\c1cccs1`: the “activity change, positive = activation” value was -39.8%.
In the case of `CCCCCCCCCCCCCCCCCC(=O)NCC(COP(=O)([O-])OCC[N+](C)(C)C)OCC` (configuration not stated), the result was inactive.
As for `CSc1nc(N)c2ncn([C@@H]3O[C@H](COP(=O)(O)OP(=O)(O)OP(=O)(O)O)[C@@H](O)[C@H]3O)c2n1`, the outcome was inactive.
As to `COc1ccc2c(c1)CCC1C2CC[C@@]2(C)C1CC[C@@H]2NCCCCCCN1C(=O)CCC1=O` (some centres not stated), the “activity change, positive = activation” value was -68.6%.
Consider `CC(C)Cc1ccc([C@H](C)C(=O)O)cc1`, for which the “outcome” value was “inactive; inhibitor; fitted 0.151 uM”.
Turning to `C[N+](C)(C)CC(=O)[O-]`, the result was inactive.
The same measure, in the same setting: the value for `Cn1c(=O)c2[nH]c(-c3ccccc3)nc2n(C)c1=O` was “inactive”.
Consider `CC(=O)/C=C1\C(=O)N(C)c2ccccc21`, for which the “activity change, positive = activation” value was -14%.
Turning to `O=C(c1cc(O)c(O)c([N+](=O)[O-])c1)c1ccccc1F`, the Potency is 19 µM (active).
Regarding `CC(=O)SCC[N+](C)(C)C`, the “activity change, positive = activation” value was -19%.
Take `Nc1nc(Cl)nc2c1ncn2[C@@H]1O[C@H](COP(=O)(O)OP(=O)(O)OP(=O)(O)O)[C@@H](O)[C@H]1O`: the “activity change, positive = activation” value was 7.3%.

System in a further assay: not listed separately
Put plainly: qHTS for compounds that reverse cellular toxicity of Amyloid beta (A-beta) peptide in yeast: LOPAC Validation Assay (AID 720559).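 For growth rescue, positive = activation: plate controls were DMSO for no effect and equimolar ferric chloride plus clioquinol rescue for full effect.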 Conditions: yeast expressing A-beta; Potency: rescue of growth toxicity; series mostly up to 46.1 µM; growth rescue, positive = activation: at the top concentration. The method, boiled down: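 Activity is expressed relative to DMSO and an equimolar ferric chloride/clioquinol mix. Compounds were pinned into medium with A-beta-expressing yeast, grown 48 hr at 30 C, then read by absorbance at 600 nm.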
As for `CC(=O)N[C@H](C(=O)O)C(C)(C)SN=O`, the “growth rescue, positive = activation” value is 2.2%.
Consider `N=C(N)SCCc1ccc(CCSC(=N)N)cc1`, for which the “growth rescue, positive = activation” value is -1.98%.
In the case of `CCCCCCCCCCCCCCCCCCNC(=O)OCC(COP(=O)([O-])OCC[n+]1ccsc1)OC` (configuration not stated), the “growth rescue, positive = activation” value is -2.68%.
Same read-out and setting: the same measure for `CSc1ccccc1N1CCN(CCCCCC(=O)NC2CCCc3ccccc32)CC1` (configuration not stated): -1.07%.
For `Clc1ccc(N2CCN(Cc3cc4ccccn4n3)CC2)cc1`, the “growth rescue, positive = activation” value was -1.76%.
On the same count and under the same terms, the value for `NS(=O)(=O)C#Cc1ccccc1` was -29.5%.
On to `NCCSSCCN`, for which the “growth rescue, positive = activation” value was 1.57%.
`CN1CCc2cc(O)c(O)cc2C(c2ccccc2)C1` (configuration not stated): the “growth rescue, positive = activation” value was -4.04%.
Consider `Nc1ncnc2c1c(I)cn2[C@@H]1C[C@H](N)[C@@H](O)[C@H]1O`, for which the “growth rescue, positive = activation” value was 12.3%.
Regarding `N#C/C(=C\c1ccc(O)c(O)c1)C(=O)NCCCc1ccccc1`, the “growth rescue, positive = activation” value was -4.57%.
For `O=C1NC(=O)/C(=C/c2ccc(-c3ccc(F)cc3O)o2)S1`, the “growth rescue, positive = activation” value was -4.33%.
Turning to `OC[C@H]1O[C@@H](n2cnc3c(Nc4ccccc4)ncnc32)[C@H](O)[C@@H]1O`, the “growth rescue, positive = activation” value was -2.1%.
On to `CO/N=C(\C(=O)N[C@@H]1C(=O)N2C(C(=O)O)=C(COC(C)=O)CS[C@H]12)c1csc(N)n1`, for which the “growth rescue, positive = activation” value was 12.1%.
Consider `Oc1cc(O)cc(/C=C/c2ccc(O)c(O)c2)c1`, for which the “growth rescue, positive = activation” value was -2.1%.
Regarding `C=CC(=O)c1ccc(CCCCCC)cc1`, the “growth rescue, positive = activation” value was -57.6%.
For the molecule `CN1CCc2cc(NC(=O)Nc3cccnc3)ccc21`, the “growth rescue, positive = activation” value is -2.38%.
For the molecule `NC(=S)NCCC[C@H](N)C(=O)O`, the “growth rescue, positive = activation” value was -16%.
For the molecule `COc1cccc(OC)c1OCCNCC1COc2ccccc2O1` (configuration not stated), the “growth rescue, positive = activation” value was -3.62%.
In the case of `O=C(O)CC1CCCc2ccccc2C1O` (configuration not stated), the “growth rescue, positive = activation” value is 1.92%.
`O=c1[nH]c2cc(Cl)c(Cl)cc2[nH]c1=O`: the “growth rescue, positive = activation” value was -0.667%.
As to `CCN(CC)c1ncnc2c1ncn2[C@@H]1O[C@H](COP(=O)(O)OP(=O)(O)C(Br)(Br)P(=O)(O)O)[C@@H](O)[C@H]1O`, the “growth rescue, positive = activation” value was -2.74%.
Same read-out and setting: the same measure for `Cn1ncc(S(=O)(=O)Cc2ccccc2)c(Br)c1=O`: -61.5%; for `Fc1ccc(C(OCCCc2cnc[nH]2)c2ccc(F)cc2)cc1`: -5.46%.
As to `Cc1cc(NC(=O)Nc2ccc3c(ccn3C)c2)sn1`, the “growth rescue, positive = activation” value was -5.41%.
Same read-out and setting: the value for `CCCCCCCCCCCCCCCCCC(=O)OC(CC(=O)O)C[N+](C)(C)C` (configuration not stated) was -60.5%; that for `O=C1/C(=C/c2ccsc2)CC/C1=C\c1cccs1` was 0.143%.
On to `CCCCCCCCCCCCCCCCCC(=O)NCC(COP(=O)([O-])OCC[N+](C)(C)C)OCC` (configuration not stated), for which the “growth rescue, positive = activation” value is -59.9%.
On the same count and under the same terms, the same measure for `CSc1nc(N)c2ncn([C@@H]3O[C@H](COP(=O)(O)OP(=O)(O)OP(=O)(O)O)[C@@H](O)[C@H]3O)c2n1`: 16.1%.
Regarding `COc1ccc2c(c1)CCC1C2CC[C@@]2(C)C1CC[C@@H]2NCCCCCCN1C(=O)CCC1=O` (some centres not stated), the “growth rescue, positive = activation” value was -5.03%.
As to `CC(C)Cc1ccc([C@H](C)C(=O)O)cc1`, the “growth rescue, positive = activation” value was 5.49%.
In the case of `C[N+](C)(C)CC(=O)[O-]`, the “growth rescue, positive = activation” value is -3.56%.
As for `Cn1c(=O)c2[nH]c(-c3ccccc3)nc2n(C)c1=O`, the “growth rescue, positive = activation” value is 2.98%.
Take `CC(=O)/C=C1\C(=O)N(C)c2ccccc21`: the “growth rescue, positive = activation” value is -62.1%.
For `O=C(c1cc(O)c(O)c([N+](=O)[O-])c1)c1ccccc1F`, the “growth rescue, positive = activation” value is -9.8%.
For `CC(=O)SCC[N+](C)(C)C`, the “growth rescue, positive = activation” value was -2.58%.
For `Nc1nc(Cl)nc2c1ncn2[C@@H]1O[C@H](COP(=O)(O)OP(=O)(O)OP(=O)(O)O)[C@@H](O)[C@H]1O`, the Potency is 18.4 µM (active).
